Here are results for nine compounds from PubChem BioAssay (NCATS).

Several values for one entry are separate records, joined by “and”; a condition that tells them apart may be missing. Equal values may be shown once. Results filed as inconclusive are left out. The source holds several records for some structures; these can differ, active in one and inactive in another. Activity calls are given as the source filed them. Unless noted, calls come from the whole dose curve.

Assay [1] has as its target Estrogen receptor (Homo sapiens) (UniProt P03372). As to the kind of experiment: qHTS assay for small molecule antagonists of estrogen receptor alpha signaling (AID 588513; active = well fitted curve in the direction sought with a large enough effect in the signal ratio, with a control signal flat, not every such curve was filed as active; the % refers to the signal ratio; note: % is set by controls: 0 for no effect and ±100 for the full control effect). The essentials: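 Cells were plated at 5000/well and incubated 4 h at 37 C. Compounds were added as 1:2 dilution series, duplicates. 17-beta-estradiol (0.5nM final) was added for 18 h before CCF4 detection.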
In general terms: In qHTS, concentration-response curves come from the screen itself.

For assay [2] the target is unchanged. Briefly: qHTS assay for small molecule agonists of estrogen receptor alpha signaling (AID 588514).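 Note: 0% = vehicle only and 100% = reference agonist; nearly all actives have a fitted effect of over 70% in size.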 The gist of the method: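 EC50 and efficacy came from Hill fits of beta-lactamase reporter signal (CCF4 dye, 2 h at room temperature) scaled between DMSO and 20 nM 17-beta-estradiol. Agonist mode: HEK293 ER-alpha-UAS-bla cells in charcoal/dextran-stripped serum medium, 18 h compound exposure at 37 C.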

In assay [3] the target is Peroxisome proliferator-activated receptor delta (Homo sapiens) (UniProt Q03181). Briefly: qHTS assay for small molecule agonists of peroxisome proliferator-activated receptor delta signaling (AID 588534).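 Note: 0% = DMSO basal wells and 100% = positive control agonist at 10 µM.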 The gist of the method:
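Agonist-mode beta-lactamase reporter readout (CCF4 dye, 2 h at RT) after 18 h at 37 °C exposure to a titration; Hill-equation fitting gave EC50 and maximal response.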

Assay [4] concerns the target Thyroid hormone receptor beta (Homo sapiens) (UniProt P10828). As to the kind of experiment: qHTS assay for small molecule agonists of thyroid hormone receptor beta signaling (AID 588545). The gist of the method: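 HEK 293 TR-UAS-bla; agonist mode; 18 hrs, 37 C; CCF4, ex 405/em 460 and 530 nm; norm. T3 10 nM = 100%, DMSO = 0%; Hill fit → EC50, efficacy.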
The nature of assay [5]: qHTS assay for small molecule antagonists of retinoid X receptor alpha signaling (AID 588546).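 Note: cells stimulated with 9-cis-retinoic acid as agonist; % is set by controls: 0 for no effect and ±100 for the full control effect.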 As to conditions: HEK293T RXRa-UAS-bla, beta-lactamase ratio, antagonist mode; measured here: W530 green channel, cytotoxicity proxy. The gist of the method:
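Beta-lactamase reporter inhibition, read as CCF4 fluorescence ratio (ex 405, em 460/530 nm) after 2 h at RT. HEK293T UAS-bla cells, 2500/well, were stimulated with 9-cis-RA at 500 or 100 nM final alongside test compound for 18 h at 37 C.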

Assay [6] concerns the target Bile acid receptor (Homo sapiens) (UniProt Q96RI1). Briefly: qHTS assay for small molecule antagonists of farnesoid X receptor signaling (AID 588526). Note: % is set by controls: 0 for no effect and ±100 for the full control effect. The gist of the method:
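Antagonist mode: titrated compounds tested against chenodeoxycholic acid stimulation (normalized to 50 uM CDCA and DMSO) in GeneBLAzer HEK293T cells for 16 h. Beta-lactamase read by CCF4 fluorescence; IC50 from Hill fits.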

For assay [7] the target is unchanged. As to the kind of experiment: qHTS assay for small molecule agonists of farnesoid X receptor signaling (AID 588527).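 Note: series mostly up to about 77 µM; 0% = vehicle basal and 100% = reference agonist.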 As to conditions: HEK293T FXR-UAS-bla, beta-lactamase ratio, 16 h; stronger effect = higher value. The gist of the method: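 Agonist-mode beta-lactamase reporter in GeneBLAzer FXR-UAS-bla HEK293T cells, titration up to 92 uM, 16 h exposure at 37 C, CCF4 fluorescence. Response scaled to DMSO (0%) and 100 uM chenodeoxycholic acid (100%), then Hill-fitted for EC50 and efficacy.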

Assay [8] concerns the target Androgen receptor (Homo sapiens) (UniProt P10275). Briefly: qHTS assay for small molecule agonists of androgen receptor signaling (AID 588515; active = well fitted curve in the direction sought with a large enough effect in the signal ratio, with a control signal flat; the % refers to the signal ratio; note: % is set by controls: 0 for no effect and ±100 for the full control effect). The settings on record: AR-UAS-bla HEK293, beta-lactamase ratio, agonist 16 h; stronger effect = higher value. The gist of the method: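 Stimulation of an AR-responsive β-lactamase reporter in GripTite HEK293 cells was measured after 16 h compound exposure at 37 °C, via CCF4 fluorescence after 2 h RT. EC50 from Hill fits, normalized to R1881 at 30 nM.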

The target is the same in assay [9]. As to the kind of experiment: qHTS assay for small molecule antagonists of androgen receptor signaling (AID 588516; active = well fitted curve in the direction sought with a large enough effect in the signal ratio, with a control signal flat, not every such curve was filed as active; the % refers to the signal ratio; note: % is set by controls: 0 for no effect and ±100 for the full control effect). The gist of the method: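 Antagonist-mode qHTS: inhibition of R1881 (10 nM)-driven beta-lactamase expression in GripTite HEK 293 cells is measured after 16 h; values are Hill-derived IC50s normalized between R1881 and DMSO wells.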
Assay [10] deals with Peroxisome proliferator-activated receptor gamma (Homo sapiens) (UniProt P37231). As to the kind of experiment: qHTS assay for small molecule antagonists of peroxisome proliferator-activated receptor gamma signaling (AID 588537; active = well fitted inhibition curve with a large enough effect in the signal ratio, with a control signal flat, not every such curve was filed as active; the % refers to the signal ratio; note: potency is the fitted concentration of half-maximal effect). The gist of the method:
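Fluorescence at 460 and 530 nm (405 nm excitation) reported beta-lactamase cleavage of CCF4 after 2 h room-temperature loading. HEK293 reporter cells in 1% charcoal/dextran-treated FBS had received compound and rosiglitazone for 16 h.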

The target of assay [11] is Vitamin D3 receptor (Homo sapiens) (UniProt P11473). As to the kind of experiment: qHTS assay for small molecule agonists of vitamin D receptor signaling (AID 588543).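 Note: 0% = DMSO basal and 100% = reference agonist control.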 The gist of the method: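 qHTS in agonist mode: compound titrations stimulate a VDR-driven β-lactamase reporter in HEK293T cells over 16 h at 37 °C. Response normalized to 50 nM 1α,25-dihydroxyvitamin D3 = 100%, DMSO = 0%; Hill fitting gives EC50 and maximal response.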
Vitamin D3 receptor (Homo sapiens), sequence (P11473 whole entry, looked up): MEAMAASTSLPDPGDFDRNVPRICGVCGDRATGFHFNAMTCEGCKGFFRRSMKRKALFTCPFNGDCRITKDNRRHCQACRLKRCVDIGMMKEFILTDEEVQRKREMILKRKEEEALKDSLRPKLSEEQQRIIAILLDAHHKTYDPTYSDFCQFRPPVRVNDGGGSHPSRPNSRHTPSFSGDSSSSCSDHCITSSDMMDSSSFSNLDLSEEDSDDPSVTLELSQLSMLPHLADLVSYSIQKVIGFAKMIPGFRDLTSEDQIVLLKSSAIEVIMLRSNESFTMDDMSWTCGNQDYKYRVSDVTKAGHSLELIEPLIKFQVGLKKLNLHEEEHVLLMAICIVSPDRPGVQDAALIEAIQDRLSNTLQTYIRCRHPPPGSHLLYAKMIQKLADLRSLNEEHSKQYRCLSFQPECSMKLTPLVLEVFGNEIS

Assay [12] in a line: qHTS assay for small molecule antagonists of peroxisome proliferator-activated receptor delta signaling (AID 588535; active = well fitted inhibition curve with a large enough effect in the signal ratio, with a control signal flat, not every such curve was filed as active; the % refers to the signal ratio;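 for max response: cells co-treated with a PPAR-delta agonist as stimulator during compound exposure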). As to conditions: HEK293T PPARd-UAS-bla, beta-lactamase FRET ratio, 18 h; 460 nm channel. The gist of the method: (§1)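 Fluorescence from CCF4-loaded GeneBLAzer PPAR-delta-UAS-bla HEK293T cells (2 hrs RT loading) quantified reporter inhibition after an 18 hr, 37 C compound exposure across a titration.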

Assay [13] concerns the target Peroxisome proliferator-activated receptor delta (Homo sapiens) (UniProt Q03181). The assay is described as above. The gist of the method: as §1
In assay [14] the target is Peroxisome proliferator-activated receptor gamma (Homo sapiens) (UniProt P37231). As to the kind of experiment: qHTS assay for small molecule agonists of peroxisome proliferator-activated receptor gamma signaling (AID 588536; active = well fitted curve in the direction sought with a large enough effect in the signal ratio, with a control signal flat, not every such curve was filed as active; the % refers to the signal ratio;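 note: 0% = DMSO basal wells and 100% = rosiglitazone at 2 µM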). The essentials:
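This is an agonist-mode beta-lactamase reporter assay in HEK293 PPAR-gamma-UAS-bla cells with 1% charcoal/dextran FBS. Compound titrations ran 16 h at 37 C before CCF4 detection. EC50 and efficacy are Hill fits scaled to 2 uM rosiglitazone (100%) and DMSO basal.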

Assay [15] concerns the target Vitamin D3 receptor (Homo sapiens) (UniProt P11473). Briefly: qHTS assay for small molecule antagonists of vitamin D receptor signaling (AID 588541). The essentials:
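VDR-UAS-bla HEK293T cells in 2% charcoal-stripped FBS were stimulated with 1-alpha,25-dihydroxyvitamin D3 (3 nM final) plus compound for 16 h at 37 C. The beta-lactamase CCF4 readout was normalized to 50 nM agonist and DMSO, and Hill fits gave IC50.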

A short description of assay [16]: qHTS assay for small molecule agonists of retinoid X receptor alpha signaling (AID 588544).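 For activation: 0% = DMSO basal wells and 100% = reference agonist.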 The settings on record: HEK293T RXRa-UAS-bla, beta-lactamase reporter, 18 h; 530 nm emission.
The target in assay [17] is Retinoic acid receptor RXR-alpha (Homo sapiens) (UniProt P19793). The description is as above.
The target in assay [18] is Glucocorticoid receptor (Homo sapiens) (UniProt P04150). As to the kind of experiment: qHTS assay for small molecule agonists of glucocorticoid receptor signaling (AID 588532; active = well fitted curve in the direction sought with a large enough effect in the signal ratio, with a control signal flat; the % refers to the signal ratio;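 note: 100% = dexamethasone at 0.1 µM and 0% = DMSO only wells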). As to conditions: HeLa MMTV-bla, beta-lactamase ratio, agonist, 18 h; stronger effect = higher value; percent of dexamethasone control, DMSO zero. The essentials: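 Cells were plated and rested 3-5 h at 37 C, compounds were added in titration and incubated 18 h, then CCF4 substrate was loaded for 2 h at RT before reading blue/green fluorescence. EC50 came from Hill-equation fitting.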
Glucocorticoid receptor (Homo sapiens), sequence (P04150 whole entry, looked up): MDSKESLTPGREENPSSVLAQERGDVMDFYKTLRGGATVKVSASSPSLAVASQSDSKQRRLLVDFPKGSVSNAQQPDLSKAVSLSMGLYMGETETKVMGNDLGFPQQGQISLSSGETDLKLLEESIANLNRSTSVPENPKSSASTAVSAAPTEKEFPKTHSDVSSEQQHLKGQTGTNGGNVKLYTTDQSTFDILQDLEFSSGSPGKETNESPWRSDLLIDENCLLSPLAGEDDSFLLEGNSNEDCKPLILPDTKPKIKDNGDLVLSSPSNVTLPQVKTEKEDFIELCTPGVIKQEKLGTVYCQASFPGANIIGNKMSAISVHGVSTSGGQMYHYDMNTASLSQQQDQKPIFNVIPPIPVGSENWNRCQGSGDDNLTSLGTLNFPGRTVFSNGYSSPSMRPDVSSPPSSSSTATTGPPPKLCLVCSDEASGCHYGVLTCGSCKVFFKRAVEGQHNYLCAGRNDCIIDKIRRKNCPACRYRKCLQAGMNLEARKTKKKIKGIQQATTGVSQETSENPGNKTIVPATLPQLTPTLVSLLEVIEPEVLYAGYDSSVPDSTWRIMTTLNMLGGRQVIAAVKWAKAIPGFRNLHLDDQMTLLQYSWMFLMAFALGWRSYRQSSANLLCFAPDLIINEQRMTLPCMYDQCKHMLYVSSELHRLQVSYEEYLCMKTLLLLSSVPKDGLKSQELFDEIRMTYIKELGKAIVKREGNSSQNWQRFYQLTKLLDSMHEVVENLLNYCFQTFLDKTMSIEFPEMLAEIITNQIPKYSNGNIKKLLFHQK

Bile acid receptor (Homo sapiens), sequence (Q96RI1 whole entry, looked up): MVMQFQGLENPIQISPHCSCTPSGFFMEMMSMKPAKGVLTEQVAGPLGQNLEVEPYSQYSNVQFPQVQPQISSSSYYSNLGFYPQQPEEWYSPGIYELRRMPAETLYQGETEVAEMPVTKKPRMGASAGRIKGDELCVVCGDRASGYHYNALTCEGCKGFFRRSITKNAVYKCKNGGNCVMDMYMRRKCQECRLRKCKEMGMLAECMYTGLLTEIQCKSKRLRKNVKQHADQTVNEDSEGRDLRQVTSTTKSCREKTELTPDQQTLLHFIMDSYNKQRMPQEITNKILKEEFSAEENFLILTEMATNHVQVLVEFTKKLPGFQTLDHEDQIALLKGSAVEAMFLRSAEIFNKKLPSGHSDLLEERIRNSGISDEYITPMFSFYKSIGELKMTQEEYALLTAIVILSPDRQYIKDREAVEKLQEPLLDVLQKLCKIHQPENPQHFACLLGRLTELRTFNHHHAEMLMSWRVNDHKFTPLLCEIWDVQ
Thyroid hormone receptor beta (Homo sapiens), sequence (P10828 whole entry, looked up): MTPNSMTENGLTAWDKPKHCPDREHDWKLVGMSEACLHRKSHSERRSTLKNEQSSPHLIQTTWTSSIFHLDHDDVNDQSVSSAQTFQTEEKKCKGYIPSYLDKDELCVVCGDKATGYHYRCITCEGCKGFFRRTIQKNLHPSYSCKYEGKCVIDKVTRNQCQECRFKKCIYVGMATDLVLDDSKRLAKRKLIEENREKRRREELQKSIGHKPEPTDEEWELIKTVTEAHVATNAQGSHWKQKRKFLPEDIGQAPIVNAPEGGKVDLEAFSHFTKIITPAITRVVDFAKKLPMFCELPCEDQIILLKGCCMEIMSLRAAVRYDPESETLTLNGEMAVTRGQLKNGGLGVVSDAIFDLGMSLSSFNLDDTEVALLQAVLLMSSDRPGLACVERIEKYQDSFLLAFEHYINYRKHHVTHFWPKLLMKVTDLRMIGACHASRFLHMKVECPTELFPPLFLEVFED
Peroxisome proliferator-activated receptor delta (Homo sapiens), sequence (Q03181 whole entry, looked up): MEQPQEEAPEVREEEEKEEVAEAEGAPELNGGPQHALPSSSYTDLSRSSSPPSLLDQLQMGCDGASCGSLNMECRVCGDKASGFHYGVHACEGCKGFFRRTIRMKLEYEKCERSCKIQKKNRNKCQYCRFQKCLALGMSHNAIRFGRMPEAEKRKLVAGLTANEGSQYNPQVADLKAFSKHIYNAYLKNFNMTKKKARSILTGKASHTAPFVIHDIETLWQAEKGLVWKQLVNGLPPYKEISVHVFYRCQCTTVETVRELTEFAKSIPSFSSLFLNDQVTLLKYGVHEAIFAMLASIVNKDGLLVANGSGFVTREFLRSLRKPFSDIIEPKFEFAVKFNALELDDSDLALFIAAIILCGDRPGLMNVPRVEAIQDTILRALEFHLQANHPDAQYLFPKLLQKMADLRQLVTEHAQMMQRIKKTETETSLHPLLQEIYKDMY
Estrogen receptor (Homo sapiens), sequence (P03372 whole entry, looked up): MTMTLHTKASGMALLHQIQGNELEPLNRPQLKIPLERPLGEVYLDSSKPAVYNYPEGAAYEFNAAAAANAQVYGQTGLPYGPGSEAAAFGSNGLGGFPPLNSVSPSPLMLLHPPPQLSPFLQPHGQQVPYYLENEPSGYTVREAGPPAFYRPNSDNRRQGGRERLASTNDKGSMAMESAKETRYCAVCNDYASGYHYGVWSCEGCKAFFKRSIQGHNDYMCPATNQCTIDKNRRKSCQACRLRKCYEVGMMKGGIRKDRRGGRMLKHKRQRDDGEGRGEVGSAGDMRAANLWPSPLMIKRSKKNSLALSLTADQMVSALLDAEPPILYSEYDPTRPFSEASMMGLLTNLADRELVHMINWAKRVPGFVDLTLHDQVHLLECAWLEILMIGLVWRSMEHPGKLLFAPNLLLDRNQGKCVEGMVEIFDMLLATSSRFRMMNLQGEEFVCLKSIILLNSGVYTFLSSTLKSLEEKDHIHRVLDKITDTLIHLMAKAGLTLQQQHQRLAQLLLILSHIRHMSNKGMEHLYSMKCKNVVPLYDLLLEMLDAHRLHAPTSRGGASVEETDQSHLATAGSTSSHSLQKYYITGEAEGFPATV
Peroxisome proliferator-activated receptor gamma (Homo sapiens), sequence (P37231 whole entry, looked up): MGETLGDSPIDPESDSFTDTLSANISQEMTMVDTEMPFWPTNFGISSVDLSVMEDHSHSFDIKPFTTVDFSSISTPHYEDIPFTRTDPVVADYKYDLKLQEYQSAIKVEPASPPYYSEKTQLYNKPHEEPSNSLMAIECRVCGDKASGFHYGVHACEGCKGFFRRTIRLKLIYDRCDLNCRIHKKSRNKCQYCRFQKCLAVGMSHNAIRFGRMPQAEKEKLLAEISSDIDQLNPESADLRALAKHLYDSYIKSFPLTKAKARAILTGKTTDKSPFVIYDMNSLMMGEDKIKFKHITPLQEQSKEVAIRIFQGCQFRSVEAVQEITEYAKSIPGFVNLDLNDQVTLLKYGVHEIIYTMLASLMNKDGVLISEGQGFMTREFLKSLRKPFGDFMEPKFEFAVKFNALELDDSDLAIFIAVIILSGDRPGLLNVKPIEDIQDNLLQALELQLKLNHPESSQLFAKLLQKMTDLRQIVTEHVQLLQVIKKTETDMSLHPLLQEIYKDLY
Androgen receptor (Homo sapiens), sequence (P10275 whole entry, looked up): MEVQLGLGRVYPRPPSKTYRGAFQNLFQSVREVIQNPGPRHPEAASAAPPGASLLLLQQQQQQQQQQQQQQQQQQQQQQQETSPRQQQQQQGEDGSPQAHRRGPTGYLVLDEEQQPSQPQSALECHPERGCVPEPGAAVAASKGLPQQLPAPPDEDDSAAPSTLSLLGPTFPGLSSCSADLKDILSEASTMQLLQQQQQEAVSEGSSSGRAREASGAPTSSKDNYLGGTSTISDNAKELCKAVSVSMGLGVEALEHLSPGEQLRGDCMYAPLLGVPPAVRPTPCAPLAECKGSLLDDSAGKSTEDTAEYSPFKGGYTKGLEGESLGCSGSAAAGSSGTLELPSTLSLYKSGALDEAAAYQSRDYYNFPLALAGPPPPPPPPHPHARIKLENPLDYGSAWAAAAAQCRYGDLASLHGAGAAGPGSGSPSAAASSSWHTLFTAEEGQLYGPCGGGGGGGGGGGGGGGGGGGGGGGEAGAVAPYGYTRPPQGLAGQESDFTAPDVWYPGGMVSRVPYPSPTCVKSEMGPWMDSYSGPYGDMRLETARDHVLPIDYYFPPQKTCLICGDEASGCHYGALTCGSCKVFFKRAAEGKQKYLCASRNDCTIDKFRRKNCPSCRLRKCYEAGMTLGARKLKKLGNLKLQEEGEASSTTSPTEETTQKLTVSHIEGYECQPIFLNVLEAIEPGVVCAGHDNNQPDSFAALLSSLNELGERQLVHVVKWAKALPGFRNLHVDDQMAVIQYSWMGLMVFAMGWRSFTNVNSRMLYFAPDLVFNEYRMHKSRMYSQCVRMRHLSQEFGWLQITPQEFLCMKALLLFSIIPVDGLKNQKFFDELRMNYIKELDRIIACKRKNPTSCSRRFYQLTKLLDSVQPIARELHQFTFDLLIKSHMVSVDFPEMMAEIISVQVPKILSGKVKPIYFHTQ

On to `Nc1ccc(Cl)cc1`, for which, in [1], the Potency entry was “inactive”. In addition, the compound was called inactive in [2], in [3] and in assay [4]. Also, the max response in assay [5] was -14.8%.

With `Nc1ccc([N+](=O)[O-])cc1O`, the compound was called inactive in assay [6]. Besides, in [7], the activation was -3.53% (inactive) and -2.23% (inactive).

As for `O=C(O)CCCOc1ccc(Cl)cc1Cl`, the activation in assay [8] was -19.7% (inactive). For the same compound, the Potency result in [9] and in [10] was “inactive” each time. Moreover, the result in assay [11] and in assay [4] was inactive. For the same compound, the max response in [5] worked out at 17.8%.

In the case of `Nc1c(Cl)c(Cl)c(Cl)c(Cl)c1Cl`, in [8], the activation was 1.01% (inactive). Besides, the Potency entry in assay [9], in assay [13], in assay [10], in assay [15] and in assay [17] was “inactive” throughout. In addition, the compound was called inactive in [3], in [14] and in [11]. The values for the max response in assay [12], in [16] and in assay [5] were 13.6%, -5.48% and -3.59%, respectively.

Consider `CCOP(=O)(NC(C)C)Oc1ccc(SC)c(C)c1` (stereo not given), for which the activation was 2.45% (inactive) and -12.7% (inactive) in assay [8]; 5.65% (inactive) and 4.82% (inactive) in assay [7]; 3.01% (inactive) and -4.29% (inactive) in assay [18]. For the same compound, the call in assay [6], in assay [3], in assay [14] and in [11] was inactive. Also, the max response was 97.8% in [12]; 8.26% in assay [16]; 1.81% and -9.53% in assay [5]. Also, the Potency entry in assay [13], in [15] and in assay [17] was “inactive” in each case. Moreover, in assay [10], the Potency entry was “inactive and 44.7 µM (active)”.

In the case of `O=[N+]([O-])c1cc([N+](=O)[O-])c2ccccc2c1`, the activation in assay [8] was -1.64% (inactive); in assay [18], -0.539% (inactive). Further, the max response in assay [12] is 44.3%; in [16], -2.69%; in [5], -9.65%. In addition, the Potency entry in assay [13], in assay [10], in assay [15] and in [17] was “inactive” throughout. The call in assay [14], in [11] and in assay [4] was inactive.

For `CCO/N=C(\CC)C1=C(O)CC(c2c(C)cc(C)cc2C)CC1=O` (stereo not given), the compound was classed as inactive in [2], in [6], in [11] and in assay [4]. For the same compound, the activation in [8] was -1.77% (inactive); in assay [7], 1.57% (inactive); in [18], -3.56% (inactive). The Potency entry in [9], in [13], in assay [10] and in assay [15] was “inactive” in each case. Also, the max response in [12] is 11.4%; in [5], -8.17%.

For the compound `O=S(=O)(c1ccc(Cl)cc1)c1ccc(Cl)cc1`, the Potency result in assay [1], in [13], in [15] and in [17] was “inactive” throughout. The compound was classed as inactive in assay [2], in assay [14], in assay [11] and in [4]. The activation in assay [18] was -2.41% (inactive) and 8.97% (inactive). Moreover, the max response in [12] was -8.84% and -18.1% and 9.46%; in assay [16], -4.56% and -1.98%; in [5], -9.45% and -15.5% and -9.97%.

As for `O=S(=O)(O)C(F)(F)C(F)(F)C(F)(F)C(F)(F)F`, the Potency entry in assay [1], in [13], in assay [10] and in [15] was “inactive” in each case. In addition, the activation in [18] was 0.888% (inactive). The max response in [12] was 48.3% and 16.2%. The compound was classed as inactive in [14], in [11] and in assay [4].
